# Laboratory results as given in PubChem BioAssay AID602409 (Sanford-Burnham Center for Chemical Genomics, 2012).
# Some of the results follow. Active and inactive are the calls of the source.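 How the source made its calls: active means mean inhibition over four retests above 40%; inactive means the rest.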
# Biological target: C-X-C chemokine receptor type 6 (Homo sapiens) (UniProt O00574)
# Assay: CXCR6 beta-arrestin signal inhibition by hits – cell-based, single concentration, luminescence, confirmation (AID 602409);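 further: receptor stimulated with 10 nM CXCL16 agonist; beta-galactosidase fragment complementation upon beta-arrestin recruitment to receptor; plate controls were CXCL16 plus DMSO for no effect and DMSO without CXCL16 for full effect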
# Conditions: CHO-K1 CXCR6 PathHunter beta-arrestin, at 20 µM, stronger effect = higher value
# Sequence of C-X-C chemokine receptor type 6 (Homo sapiens) (O00574 whole entry, looked up, the tested form may be a part): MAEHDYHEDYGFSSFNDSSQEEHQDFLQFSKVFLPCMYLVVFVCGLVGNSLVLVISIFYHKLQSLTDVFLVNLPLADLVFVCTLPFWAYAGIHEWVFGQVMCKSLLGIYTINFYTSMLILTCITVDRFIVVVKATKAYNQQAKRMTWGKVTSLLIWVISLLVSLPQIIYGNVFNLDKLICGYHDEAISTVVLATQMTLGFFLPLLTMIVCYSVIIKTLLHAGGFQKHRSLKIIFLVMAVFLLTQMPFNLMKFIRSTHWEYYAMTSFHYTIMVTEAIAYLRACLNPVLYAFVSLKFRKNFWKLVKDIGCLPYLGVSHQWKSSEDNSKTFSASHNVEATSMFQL
structure (smiles),measurement,value
CC(=O)OC1C2(CC3N4C(=O)C5(CO)SSC4(CC31O)C(=O)N5C)OC(C)C(C)(C)C2=O (stereo unspecified),inhibition,68.1% (active)
